Source: PubChem BioAssay (National Center for Advancing Translational Sciences (NCATS))
Shown is part of a subset that was picked to be rich in hits.
Pf Dd2 inh: Plasmodium falciparum Dd2 growth inhibition | hit rate 4.3% among 120,000 | Potency, µM (series often up to 28.9 µM), without a hit: top-dose activity, negative = inhibition, usual class: inhibitors | AID 1347417 | P. falciparum Dd2 growth, SYBR Green, 72 h; active = well fitted inhibition curve with a large enough effect;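 also: plate controls were DMSO vehicle for no effect and reference drug for full effect; nearly all actives have a fitted effect of over 65% in size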
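Readout: SYBR Green fluorescence, 485 nm excitation, 535 nm emission, after ~16 h lysis at 37C. Before that, Dd2-infected red cells (2.5% hematocrit) grew 72 h with compound, 29 uM top final concentration.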
Active calls of the source: *; i = inactive; [ ] = dose if it differs, or a comment. Potency is read from the fitted curve at half-maximal effect.

SMILES	Pf Dd2 inh
O=C1CCN(S(=O)(=O)c2ccccc2)CCCN(C2CCCCCC2)CCN1	10µM*
Cc1ccc(N2CCN(C(=O)[C@@]34CCCC[C@H]3N(C)C(=O)CC4)CC2)cc1	10.3%
COCCN1CCC(C(=O)Nc2ccc(Oc3ccccc3F)cc2)CC1	12.6µM*
COc1ccccc1N1CCN(S(=O)(=O)c2ccc(-c3coc(C)n3)cc2)CC1	41.1%
CC(=O)N1C[C@@H](C(=O)NCCc2ccc(Cl)cc2)[C@H](c2nc(C)no2)C1	11.1%
Cn1ncc(N2CCCC(CC(=O)NCCc3ccccc3)C2)cc1=O (centres undefined)	i
CC(C)c1nnc2ccc(N3CCCC3)nn12	22.7%
Cc1ccc(OCC(=O)N2[C@@H]3CC[C@H]2CC(NC(=O)c2ccncc2)C3)cc1 (some centres undefined)	i
CCc1noc(-c2cccn3c(CNC(=O)c4ccccn4)nnc23)n1	-26.1%
COc1ccc(-c2nnc3ccc(N4CCN(c5ccccn5)CC4)nn23)nc1	12.6µM*
COCCCN1C(=O)CC(CC(=O)N2CCC(C(O)c3ccccc3)CC2)(c2ccccc2C)C1=O (centres undefined)	-11.5%
O=C(Nc1cccc2ccccc12)O[C@@H]1CO[C@H]2[C@@H]1OC[C@@H]2NC(=O)C1CCC1	16.5%[44.1 µM]
COc1ccc(Cn2c(-c3ccc(Cl)cc3)nc(C)c(CCO)c2=O)cc1F	-23.3%
CCc1cn(C[C@H](NC(=O)C(C)(C)C)C(=O)O)c(=O)[nH]c1=O	-11.1%[44.1 µM]
O=C(Cc1ccccc1)NCC1CN(Cc2ccc(C(=O)O)cc2)CC12CN(c1ccccc1)C2 (centres undefined)	i
Cc1ccc(-c2cnc([C@@H]3COCCN3C3CCOCC3)[nH]2)cc1	-18.3%[44.1 µM]
COc1ccc(Cl)cc1NC(=O)CCC1CCCN(C(=O)c2ccoc2C)C1 (centres undefined)	3.98µM*
CC(C)N1CCC[C@H]1c1nc(-c2ccc(N3CCN(C)CC3)nc2)no1	10µM*
C=CCNC(=O)C(NC(=O)c1ccc(OC)cc1)C1CCN(C(=O)CCc2ccccc2)CC1 (centres undefined)	i
CCC(=O)Nc1ccc2nc(SCCOc3cccc(C)c3)sc2c1	i
COc1ccc(NC(=O)c2sc3nc(C)c(C(=O)Nc4ccc(C)cc4C)c(-c4ccc(C)o4)c3c2N)cc1	8.91µM*
CCn1cc(C(=O)NCCc2ccccc2)c(=O)c2cc(S(=O)(=O)N(C)C3CCCCC3)ccc21	-6.7%
O=C(NCc1csc2ccc(Cl)cc12)C1CC2(CCNCC2)CN1 (centres undefined)	1.0%
Cc1ccc(Sc2c(C)nn(C(=O)c3ccc(Br)cc3)c2C)cc1	26.9%
COc1ccc(N2C(=O)CS(=O)(=O)C23C(=O)N(Cc2ccccc2)c2ccccc23)cc1 (centres undefined)	-23.0%
SMILES	Pf Dd2 inh
COc1ccc(-c2nc3c(c(SCC(=O)Nc4cccc(O)c4)n2)Cc2c(CO)cnc(C)c2O3)cc1	5.62µM*
CC(NC(=O)c1ccccc1)c1nc2ccccc2n1Cc1ccc(Cl)cc1 (centres undefined)	-14.5%
CCn1nccc1C(=O)N1CCC2(CC1)CC(N1CCN(c3ccccn3)CC1)CCO2 (centres undefined)	i
Cc1ccc(-c2cn3c(n2)sc2cc(C(=O)NC4CCCCCC4)ccc23)cc1	0.6%
COc1ccc(NC(=O)c2sc3nc(C)c(C(=O)Nc4ccc(Cl)cc4)c(-c4ccc(Br)cc4)c3c2N)cc1	-2.5%
O=C(NCc1ccc2c(c1)CCN2C(=O)c1ccc(Cl)cc1)c1ccco1	35.4%
CC#CC(=O)N1CCCCC1C(=O)Nc1ccc(-n2nc(C)cc2C)cc1 (centres undefined)	-14.3%
CC1(C(=O)NCc2ccsc2)CCOCC1	14.6%[44.1 µM]
Cc1cccc(-c2nocc2CCC(=O)NC2CCN(Cc3ccccc3)CC2)c1	i
COCC1CN(C(C)=O)CC12CCN(C(=O)Cc1ccc(OC)cc1)CC2 (centres undefined)	i
CCOC(=O)C1=C(C)N=C2SC=C(CC(=O)NC3CC3)N2C1c1cccc(OC)c1OC (centres undefined)	-1.9%
C=CCn1c(-c2ccc(F)cc2)cn2cc(C(=O)N(C)CCO)nc2c1=O	-11.3%
CN(Cc1nc2ccc(Cl)cc2[nH]1)C(=O)c1ccc2cccc(F)c2n1	-27.1%
CC1=C[C@@H](CNC(=O)C2CCCCC2)[C@H](C(C)C)C[C@H]1Cc1nc2c(C)cccc2[nH]1	-25.3%[44.1 µM]
Cc1ccc(-n2nc(C)c([C@@H]3C=C[C@@H](NC(=O)CC(C)(C)CC(=O)O)C3)c2C)cc1Cl	i
COC(=O)c1sc(-c2ccccc2)cc1NC(=O)Nc1ccccc1Cl	11.2µM*
CN1CCC2(CC1)CN(C(=O)CCc1ccccc1)Cc1ccccc1O2	1µM*
CNC(=O)N1CCC(C2CCN(S(=O)(=O)c3ccc(C)c(F)c3)C2)CC1 (centres undefined)	i
O=C(C1CCN(S(=O)(=O)c2cccs2)CC1)N1CCN(c2cccc(Cl)c2)CC1	-14.9%
COc1ccc(CN2C=C(C(=O)OCc3noc(-c4ccc(C)c(C)c4)n3)C(C)=NS2(=O)=O)cc1	i
CCOc1ccc(Nc2nc(C)c(NC(=O)c3ccc(C)cc3)c(Nc3ccc(OCC)cc3)n2)cc1	-11.5%
